From ChEMBL document CHEMBL1157539, “Thousands of chemical starting points for antimalarial lead identification” (Nature, 2010) come the findings set out here.

The structures appear in SMILES notation.

Common to all, as to format: functional
Test [1] concerns Plasmodium falciparum. Put plainly: GSK_TCMDC: Inhibition of Plasmodium falciparum 3D7 in whole red blood cells, using parasite LDH activity as an index of growth. Test compounds present at 2uM.
The subject of test [2] is Plasmodium falciparum. Kind of test: GSK_TCMDC: Inhibition of Plasmodium falciparum Dd2 in whole red blood cells, using parasite LDH activity as an index of growth. Test compounds present at 2uM.
For another test, the system named is HepG2. Put plainly: GSK_TCMDC: Percent inhibition of human HepG2 cell line. Test compounds present at 10uM.

For orientation: Inhibition means the percentage by which the read-out fell short of the control. A higher Inhibition goes with a strong effect. Turning to `CCN(CC)CCOC(=O)c1ccc(NC(=O)c2cc(-c3ccc(C)cc3)nc3ccccc23)cc1.Cl`, the Inhibition in the test on Plasmodium falciparum [1] was found to be 97%; in the test on Plasmodium falciparum [2], 12%; in the test with HepG2, 22%.

In the case of `COc1ccc2ncc(F)c(CCN3CC(O)C(CNCc4ccccc4)C3)c2n1.Cl` (configuration not stated), the Inhibition with Plasmodium falciparum [1] is 89%; in the test on Plasmodium falciparum [2], 22%; in the test on HepG2, 19%.

`Cl.N=C(N)c1ccc(Nc2nc(Nc3ccc(-c4ccccc4)cc3)ncc2[N+](=O)[O-])cc1`: the values for the Inhibition in the test with Plasmodium falciparum [1], with Plasmodium falciparum [2] and in the test on HepG2 were 99%, 35% and 11%, respectively.

On to `Cc1cc2c(cc1C(F)(F)F)N(C(=O)Nc1cc(OCCN(C(C)C)C(C)C)cc(C(F)(F)F)c1)CC2.Cl`, for which the Inhibition in the test on Plasmodium falciparum [1] was found to be 100%; in the test on Plasmodium falciparum [2], 86%; in the test with HepG2, 42%.

For `O=C(Nc1ccc(-c2cccc(-c3nc4ccccc4[nH]3)c2)cc1)Nc1ccc2c(c1)OCO2`, the Inhibition was determined as 100% in the test on Plasmodium falciparum [1], 65% with Plasmodium falciparum [2] and 55% in the test on HepG2.

For the compound `Clc1ccc(-c2cc(-c3csc(NCCN4CCOCC4)n3)on2)c(Cl)c1`, the Inhibition in the test on Plasmodium falciparum [1] is given as 97%; with Plasmodium falciparum [2], 86%; in the test with HepG2 it was 39%.

On to `O=C(/C=C/c1ccccc1)N1CCOC(CCN2CCC(c3ccccc3)CC2)(c2ccc(Cl)c(Cl)c2)C1` (configuration not stated), for which the Inhibition was determined as 89% in the test with Plasmodium falciparum [1], 63% with Plasmodium falciparum [2] and 4% with HepG2.

As for `O=C(NC1CCCCC1)N(Cc1ccc(-c2ccc(CNCc3ccc4c(c3)OCO4)cc2)cc1)C1CCN(Cc2ccccc2)CC1.O=C(O)C(F)(F)F`, the results for the Inhibition in the test on Plasmodium falciparum [1], in the test on Plasmodium falciparum [2] and with HepG2 were 100%, 72% and 28%, respectively.

For `O=C(N/C=N/c1cc([N+](=O)[O-])c(-c2ccncc2)n1-c1ccccc1)c1cccc(O)c1`, the figures for the Inhibition in the test on Plasmodium falciparum [1], in the test on Plasmodium falciparum [2] and in the test on HepG2 were 100%, 56% and 2%, respectively.

As for `CC(=O)Nc1ccc(Nc2c3ccccc3nc3ccccc23)cc1`, the figures for the Inhibition in the test with Plasmodium falciparum [1], with Plasmodium falciparum [2] and with HepG2 were 89%, 62% and 41%, respectively.

For `Cc1noc(-c2ccccc2)c1NC(=O)NC1CCN(CCCCCNC(=O)/C=C/c2ccc(Cl)c(Cl)c2)CC1`, the Inhibition came out at 93% with Plasmodium falciparum [1], 0% with Plasmodium falciparum [2] and 0% with HepG2.

`Cl.N#Cc1ccc(-c2ccc(C(=O)Nc3ccc4c(c3)CCN(C3CCC3)CC4)nc2)cc1`: the figures for the Inhibition in the test on Plasmodium falciparum [1], in the test on Plasmodium falciparum [2] and in the test with HepG2 were 99%, 63% and 21%, respectively.

With `O=C(Nc1ccc(CCNCc2ccccc2)cc1)Nc1ccc(OC(F)(F)F)cc1.O=C(O)C(F)(F)F`, the Inhibition turned out to be 100% with Plasmodium falciparum [1], 22% with Plasmodium falciparum [2] and 0% in the test on HepG2.

Consider `Cl.N#Cc1ccc2c(c1)CCN(CCC1CCC(NC(=O)/C=C/c3cc(Br)cs3)CC1)CC2` (configuration not stated), for which the Inhibition in the test with Plasmodium falciparum [1] was determined as 93%; in the test with Plasmodium falciparum [2] it was 1%; with HepG2, 3%.

On to `COCCOc1ccc(Nc2nccc(-c3c(-c4cccc(NC(=O)c5c(F)cccc5F)c4)nn4ccccc34)n2)cc1Cl`, for which the Inhibition came out at 99% in the test on Plasmodium falciparum [1], 97% in the test with Plasmodium falciparum [2] and 53% in the test on HepG2.

With `CS(=O)(=O)N1CC2(CCN(CCC(NC(=O)NCc3ccccc3Cl)c3ccc(Cl)c(Cl)c3)CC2)c2ccccc21` (configuration not stated), the Inhibition in the test with Plasmodium falciparum [1] is 85%; in the test with Plasmodium falciparum [2], 98%; with HepG2 it was 12%.

On to `c1ccc(C2=NN=C(c3ccccn3)C3C4CC(C23)C2C3CC(c5ccccc53)C42)nc1` (configuration not stated), for which the results for the Inhibition with Plasmodium falciparum [1], in the test with Plasmodium falciparum [2] and in the test with HepG2 were 98%, 77% and 39%, respectively.

As to `COc1cc2c(cc1N(C(C)C)S(=O)(=O)c1sc3ccc(Cl)cc3c1C)CCNCC2.Cl`, the Inhibition in the test with Plasmodium falciparum [1] came to 91%; in the test with Plasmodium falciparum [2] it was 70%; in the test with HepG2 it was 98%.

`COc1ccc2[nH]ccc(=NN=Cc3ccccc3)c2c1`: the Inhibition is given as 100% with Plasmodium falciparum [1], 99% in the test with Plasmodium falciparum [2] and 0% with HepG2.

With `CNS(=O)(=O)CCNCc1ccc(-c2ccc3ncnc(Nc4ccc(OCc5ccccc5)cc4)c3c2)o1`, the Inhibition in the test with Plasmodium falciparum [1] is 100%; in the test with Plasmodium falciparum [2], 26%; in the test on HepG2, 19%.

Consider `CCc1cn(C)c2c(N3CCCC3=O)cc(C(=O)N[C@@H](Cc3ccccc3)[C@H](O)CNC(C)(C)CCCC(C)C)cc12`, for which the figures for the Inhibition in the test on Plasmodium falciparum [1], in the test with Plasmodium falciparum [2] and in the test with HepG2 were 97%, 98% and 15%, respectively.

Regarding `Clc1ccc(-c2cnc3ccc(NCCc4cccnc4)nn23)cc1`, the Inhibition is on record as 97% with Plasmodium falciparum [1], 32% in the test with Plasmodium falciparum [2] and 34% with HepG2.

On to `O=S(=O)(Nc1cccc(CCN2CCCCC2CCN2CCCC2)c1)c1ccc2ccccc2c1` (configuration not stated), for which the Inhibition turned out to be 91% in the test with Plasmodium falciparum [1], 40% in the test with Plasmodium falciparum [2] and 22% with HepG2.

Take `O=C(Nc1ccc(I)cc1)N1CCc2sccc2C1CN1CCCCC1` (configuration not stated): the figures for the Inhibition with Plasmodium falciparum [1], in the test on Plasmodium falciparum [2] and in the test on HepG2 were 90%, 0% and 33%, respectively.

Take `Cc1ccc(-c2nc(N3CCN(C(=O)c4ccco4)CC3)c3ccc(Cl)cc3n2)cc1`: the Inhibition was determined as 90% in the test with Plasmodium falciparum [1], 78% in the test on Plasmodium falciparum [2] and 17% in the test on HepG2.

Take `CN(Cc1c(Cl)cnn1C)S(=O)(=O)c1ccc2ccccc2c1`: the results for the Inhibition with Plasmodium falciparum [1], with Plasmodium falciparum [2] and with HepG2 were 94%, 36% and 7%, respectively.

On to `O=C(O)C(F)(F)F.c1ccc(CNCc2cccc(-c3ccc(-c4nc5ccccc5[nH]4)cc3)c2)cc1`, for which the Inhibition in the test with Plasmodium falciparum [1] is reported as 97%; in the test on Plasmodium falciparum [2], 39%; in the test with HepG2, 10%.

Consider `COc1cccc2c(NN=Cc3ccc(Cl)cc3)ccnc12`, for which the results for the Inhibition in the test with Plasmodium falciparum [1], with Plasmodium falciparum [2] and with HepG2 were 99%, 39% and 26%, respectively.

In the case of `Cl.O=C(/C=C/c1ccc(Cl)c(Cl)c1)N1CCC(CCN2CCC(c3c[nH]c4cnccc34)CC2)CC1`, the values for the Inhibition with Plasmodium falciparum [1], with Plasmodium falciparum [2] and in the test on HepG2 were 100%, 100% and 93%, respectively.
